# Several values for one entry are separate records, joined by “and”; a condition that tells them apart may be missing. Equal entries are not always repeated. Results filed as inconclusive are left out. Activity calls are given as the source filed them. Calls follow the shape of the dose curve; as a rule, active = well fitted curve in the direction sought with a large enough effect; inconclusive = small, poorly fitted or top-dose-only effect, or another doubt; inactive = no such curve, though single readings can be large or run the other way.
# Experiment: qHTS Assay for Identifying Gametocytocidal Compounds (AID 743244);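 as to max response: actives lower the fluorescent signal which means gametocytes are killed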
# Details: P. falciparum 3D7 stage III-V gametocytes, alamarBlue, 72 h; max response: stronger effect = lower value
# Summary of the method: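 A resazurin-based viability read-out was applied to mature P. falciparum gametocytes: 72 h compound treatment, then 24 h dye incubation, with falling fluorescence signalling gametocytocidal effect.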
# % is scaled to controls: 0 for no effect and ±100 for the full control effect; potency is read from the fitted curve at half-maximal effect.
SMILES,max response,Potency
CSc1ccc(/C=C2/C(C)=C(CC(=O)O)c3cc(F)ccc32)cc1,-4.94% (inactive),–
O=C1CC[C@H](C(=O)N2CCCCC2)N1,-15.9% (inactive),–
CN1CC(=O)N2[C@H](c3ccc4c(c3)OCO4)c3[nH]c4ccccc4c3C[C@@H]2C1=O,-3.23% (inactive),–
C=CCOc1cc(Cl)ccc1C(=O)NCCN(CC)CC,9.51% (inactive),–
Nc1c(NC/C=C\COc2cc(CN3CCCCC3)ccn2)c(=O)c1=O,-0.695% (inactive),–
CC(C)(C)C(=O)OCOC(=O)C1N2C(=O)CC2S(=O)(=O)C1(C)C (stereo not drawn),0.683% (inactive),–
CCCCC/C=C\C/C=C\CCCCCCCC(=O)NC(C)c1ccccc1 (stereo not drawn),-1.75% (inactive),–
COc1cc(NS(=O)(=O)c2ccc(N)cc2)nc(C)n1,34.9% (inactive),–
CCOC(=O)Cn1cccc1-c1nc(-c2ccc(OC)cc2)c(-c2ccc(OC)cc2)s1,9.5% (inactive),–
O=C(Nc1ccc(S(=O)(=O)N2CCOCC2)cc1)c1cc(Cl)ccc1NS(=O)(=O)c1ccc(Cl)s1,15.3% (inactive),–
CC(C)(C)C(O)/C=C/c1ccc2c(c1)OCO2 (stereo not drawn),-15.2% (inactive),–
OC(CCCN1CCCCC1)(c1ccccc1)c1ccccc1,-13.7% (inactive),–
CC(=O)OCC(=O)[C@@]1(O)[C@H](OC(C)=O)C[C@H]2[C@@H]3CCC4=CC(=O)C=C[C@]4(C)[C@@]3(F)[C@@H](O)C[C@@]21C,-5.18% (inactive),–
O=C(O)CCCC[C@@H]1SC[C@@H]2NC(=O)N[C@@H]21,-7.74% (inactive),–
CC(=O)OCC[N+](C)(C)C,0.348% (inactive),–
O=C(CCCCC(=O)Nc1c(I)cc(I)c(C(=O)O)c1I)Nc1c(I)cc(I)c(C(=O)O)c1I,35.4% (inactive),–
CCC[C@H](N[C@@H](C)C(=O)N1[C@H](C(=O)O)C[C@@H]2CCCC[C@@H]21)C(=O)OCC,-14.5% (inactive),–

SMILES,max response,Potency
CC(NN)c1ccccc1 (stereo not drawn),-6.49% (inactive),–
CN1C(=O)CC(C)(c2ccccc2)C1=O (stereo not drawn),-8.12% (inactive),–
O=C(OCC1(COC(=O)c2cccnc2)CCCC(COC(=O)c2cccnc2)(COC(=O)c2cccnc2)C1O)c1cccnc1,-9.22% (inactive),–
N#C/C(=C1/SC[C@@H](c2ccc(Cl)cc2Cl)S1)n1ccnc1,8.83% (inactive) and -5.83% (inactive) and 7.31% (inactive),–
Cc1cc2nc3ccc(=[N+](C)C)cc-3sc2cc1N,–,6.31 µM (active)
OCCCc1ccccc1,-2.92% (inactive),–
CCN1CCN(C(=O)N[C@@H](C(=O)N[C@@H]2C(=O)N3[C@@H]2SC(C)(C)[C@H]3C(=O)O)c2ccccc2)C(=O)C1=O,-7.03% (inactive),–
CCOC(=O)NNc1ccc(N(CC)CC(C)O)nn1 (stereo not drawn),0.172% (inactive),–
CCOC(=O)c1ccc(NC(=O)CN2CCCCC2)cc1,11.1% (inactive),–
C[C@H]1C[C@H]2[C@@H]3CCC4=CC(=O)C=C[C@]4(C)[C@H]3C(=O)C[C@]2(C)[C@@]1(O)C(=O)CO,-0.729% (inactive),–
CCC1=C[C@@H]2CN(C1)Cc1c([nH]c3ccccc13)[C@@](C(=O)OC)(c1cc3c(cc1OC)N(C)[C@H]1[C@@](O)(C(=O)OC)[C@H](OC(C)=O)[C@]4(CC)C=CCN5CC[C@]31[C@@H]54)C2,–,11.2 µM (active)
CC(=O)OCC(=O)[C@@]1(O)CCC2C3CCC4=CC(=O)CC[C@]4(C)C3[C@@H](O)C[C@@]21C (stereo partly drawn),-8.54% (inactive),–
CSCC[C@H](NC(=O)[C@H](Cc1c[nH]c2ccccc12)NC(=O)CCNC(=O)OC(C)(C)C)C(=O)N[C@@H](CC(=O)O)C(=O)N[C@@H](Cc1ccccc1)C(N)=O,-18.5% (inactive),–
O=C(CCC1CCN(Cc2ccccc2)CC1)c1ccc2c(c1)NCCCC2,-4.54% (inactive),–
CC1CC(=O)NN=C1c1ccc(NCC(C)(C)NCC(O)COc2cc(Cl)ccc2C#N)cc1 (stereo not drawn),11.8% (inactive),–
CO/N=C(/C(=O)N[C@@H]1C(=O)N2C(C(=O)O)=C(Cn3nnc(C)n3)CS[C@H]12)c1csc(N)n1,-11.7% (inactive),–
